Bioassay records (PubChem BioAssay)
The list is not random: actives were taken first. Their share in the collection is about 1.5%.
PrP 5UTR inh = inhibition of PrP 5' UTR reporter expression; hit rate 0.35% among 340,000; inhibition, % (no concentration beside the values); cell-based PrP 5' UTR mRNA reporter, plate reader; AID 488862, 2010; in the data active means inhibition above about 52%; further: 0 = median of the neutral control wells
MazF activator = activators of E. coli MazEF toxin-antitoxin RNase, primary screen, biochemical, fluorescence, uHTS. Endoribonuclease toxin MazF (Escherichia coli (strain K12)), P0AE70. hit rate 0.32% among 350,000. FAM/BHQ RNA-DNA oligo cleavage fluorescence, 5 h. activation, % at 20 µM; in the data active means activation above about 50%
Target sequence (P0AE70 whole entry, looked up): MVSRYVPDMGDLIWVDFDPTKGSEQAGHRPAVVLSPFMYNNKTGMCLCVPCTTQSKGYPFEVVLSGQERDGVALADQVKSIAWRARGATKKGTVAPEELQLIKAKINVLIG
PrPC TRFRET = inhibitors of human cell surface prion protein PrPC, primary screen, cell-based, TR-FRET; Major prion protein (Homo sapiens), P04156; TR-FRET read-out; inhibition, % at 13.8 µM; hit rate 0.43% among 370,000; AID 720596, 2013; in the data active means inhibition above about 24%; further: 0% = median of the test wells and 100% = reference compound wells
DUSP3 inh = VHR1 phosphatase inhibitors, primary screen, biochemical, absorbance, uHTS. inhibition, % at 13.3 µM. hit rate 0.52% among 290,000. Dual specificity protein phosphatase 3 (Homo sapiens), P51452. AID 1654, 2009. recombinant VHR phosphatase, pNPP absorbance; in the data active means inhibition above about 50%
Target sequence (P51452 whole entry, looked up): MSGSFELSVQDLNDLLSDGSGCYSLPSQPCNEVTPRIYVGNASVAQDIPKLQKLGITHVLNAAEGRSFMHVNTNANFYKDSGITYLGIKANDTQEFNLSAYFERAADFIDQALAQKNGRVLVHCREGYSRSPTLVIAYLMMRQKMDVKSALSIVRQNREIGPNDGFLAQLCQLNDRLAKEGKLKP
Mtb hypoxia inh = PubChem AID 1159583; M. tuberculosis hypoxia-regulated fluorescent reporter, fluorescence; fluorescence inhibition, % (no concentration beside the values); hit rate 0.1% among 300,000; in the data active means fluorescence inhibition mostly above about 23%, no sharp cut-off; inactive means mostly below about 17%
SARS 3CLpro inh = SARS-CoV 3CLpro protease inhibitors, primary screen, biochemical, quenched FRET | Replicase polyprotein 1ab (Severe acute respiratory syndrome coronavirus), P0C6X7 | recombinant SARS-CoV 3CLpro, quenched FRET peptide cleavage | inhibition, % at 6 µM | hit rate 0.14% among 290,000 | AID 1706, 2009; in the data active means inhibition above about 12%
PrP UTR cherry = prion 5' UTR mRNA inhibition, cherry-pick retest | cell-based prion protein 5' UTR reporter, plate reader | hit rate 48% among 1,100 | inhibition, % at 2.5 µM | shares compounds with PrP 5UTR inh; in the data active means inhibition above about 54%; inconclusive means no clear call, values can overlap the other calls
Starred values were filed as active, the others as inactive; ? = inconclusive; · = not tested or not shown.

SMILES	PrP 5UTR inh	MazF activator	PrPC TRFRET	DUSP3 inh	Mtb hypoxia inh	SARS 3CLpro inh	PrP UTR cherry
COc1cc(C2c3cc4c(cc3CC3COC(=O)N32)OCO4)cc(OC)c1OC (stereo unspecified)	58*	3	7	·	·	·	91*
CC1CN(C(=O)[C@@H]2CCCN2S(=O)(=O)c2ccc(Cl)cc2)CC(C)O1 (stereo partly specified)	85*	1	1	·	-5	·	-12
Cc1ccc2cc(C=NNC(=O)c3ccccc3O)c(Cl)nc2c1	·	·	·	·	13	·	·
O=C1CN(C(=O)c2ccc(F)c(S(=O)(=O)N3CCOCC3)c2)c2ccccc2N1	59*	1	1	2	13	3	36
CC(=O)c1c(C)[nH]c(C(=O)COC(=O)CCCOc2ccccc2)c1C	58*	5	-6	8	3	2	?
Cc1nc(-c2ccc(NC(=O)c3ccco3)cc2)cs1	78*	-1	2	3	-10	-5	77*
Cc1ccsc1C=NNC(=O)CNC(=O)c1ccccc1	·	·	·	·	6	·	·
Cc1cccc(C(=O)NCN2CCN(c3ccccc3C#N)CC2)c1	82*	6	6	·	·	·	-38
O=C(O)Cc1sc(Nc2ccc(Cl)cc2)nc1-c1cccs1	88*	-4	12	18	18	2	-24
O=C(Cc1ccc(Cl)cc1)Nc1ccc(C(=O)N2CCOCC2)cc1	63*	-9	2	24	-8	-2	-12
O=C(Nc1ccccc1)c1ccccc1O	-37	-3	0	5	-5	-1	·
O=[N+]([O-])c1ccc(C=Nn2cnc3ccccc32)s1	·	·	·	·	24	·	·
Oc1ccccc1-c1n[nH]c(-c2ccccc2O)n1	69*	10	-4	·	·	·	-40
N#CC1=C(N)Oc2c(ccc3ccccc23)C1c1ccsc1 (stereo unspecified)	77*	24	0	12	-87	3	88*
CCN(CC)C(=O)c1ccc(NC(=O)c2cccc(C(F)(F)F)c2)cc1	78*	5	-6	6	6	2	-12
OCCN1CCN(CC/C=C2/c3ccccc3Sc3ccc(Cl)cc32)CC1	82*	19	-21	·	·	·	-19
Cc1ccc(Cn2nnc(C(=O)Nc3cc(C)ccc3C)c2N)cc1	-7	-1	3	-1	-7	-2	·
COc1cccc2c1C(=O)c1c(O)c3c(c(O)c1C2=O)CC(O)(C(=O)CO)CC3OC1CC(N(C)C)C(O)C(C)O1 (stereo unspecified)	86*	-713	-17	·	·	·	95*
Oc1ccccc1C=NNC(=S)NC1CC2CC1C1C=CCC21 (stereo unspecified)	·	·	·	·	15	·	·
O=c1[nH]cnc2c1ncn2[C@@H]1O[C@H](CO)[C@@H](O)[C@H]1O	79*	7	-13	9	·	0	-7
Cc1c(C(=O)OC2CCCC2)[nH]c2c1C(=O)CC(c1ccco1)C2 (stereo unspecified)	61*	6	16	-6	·	1	73*
COc1ccc(NC(=O)C(=O)NCC(c2ccco2)N2CCc3ccccc32)cc1 (stereo unspecified)	53*	0	·	·	1	·	80*
CC[C@@]1(C(=O)OC)N[C@H](CN(C)C(=O)Nc2ccc(F)cc2)[C@@H]2C(=O)N(Cc3ccccc3)C(=O)[C@@H]21	70*	2	-3	·	-4	·	-8
Clc1ccc(-c2ccc(-c3nn4c(-c5ccco5)nnc4s3)o2)cc1	-23	-19	-3	·	1	1	·
COc1ccc(C(=O)Nc2ccc3[nH]ncc3c2)cc1	-34	7	-1	39	4	-1	·
SMILES	PrP 5UTR inh	MazF activator	PrPC TRFRET	DUSP3 inh	Mtb hypoxia inh	SARS 3CLpro inh	PrP UTR cherry
CC(=NNC(=O)c1cccc(S(=O)(=O)Nc2ccc(C)cc2C)c1)c1ccncc1	·	·	·	·	-5	·	·
CCOCCCNC(=S)N(CCN(CC)CC)Cc1cc2cc3c(cc2[nH]c1=O)OCCO3	-12	6	-7	11	-10	-3	·
COC(=O)Cc1[nH]n(-c2nc3ccccc3s2)c(=O)c1C(C)=Nc1ccc(C)cc1	92*	-4	5	19	13	3	92*
Cc1ccc(C=NNC(=O)c2cccc3ccccc23)o1	·	·	·	·	4	·	·
COc1ccc(C(=O)NCc2nnc(SC)n2Cc2ccccc2)cc1	54*	-7	5	-17	12	1	8
Cc1noc(C)c1NC(=O)N(C)CC1Oc2c(NC(=O)Nc3ccc4c(c3)OCO4)cccc2C(=O)N(C(C)CO)CC1C (stereo unspecified)	·	·	·	·	18	·	·
CSc1ccc(CN(C)C(C)C(=O)Nc2ccc(F)c(F)c2F)cc1 (stereo unspecified)	53*	-13	4	26	1	3	-1
Cc1ccc2nc(-c3ccccc3)nn2c1	61*	1	3	·	23	·	?
Cc1ccc2nc3sc(C(=O)N4CCOCC4)c(N)c3cc2c1	86*	6	-4	39	6	-2	69*
O=C(Nc1ccc([N+](=O)[O-])cc1)C(=O)Nc1cccc(C(=O)O)c1	88*	-3	-45	10	·	-2	92*
O=c1cc(-c2ccc(O)cc2)oc2ccc3ccccc3c12	78*	4	5	·	7	·	73*
CC(=O)Oc1cccc(N2C(=O)c3ccc(C(=O)O)cc3C2=O)c1	-10	5	10	-2	-13	-1	·
O=C(O)CCC(=O)N1N=C(c2ccccc2)CC1c1ccc(Br)cc1 (stereo unspecified)	-46	-20	1	73	-4	5	·
CCCc1ccc(-c2ccc(F)c(N)c2)nc1	59*	2	-3	38	-1	1	?
CC(C)C[C@H](NC(=O)[C@@H]1CCCN1C(=O)[C@@H](N)Cc1ccc(O)cc1)C(=O)NCC(N)=O	84*	-2	12	5	·	-3	-7
CC(=O)Nc1cc2nn(-c3ccccc3)nc2cc1Cl	-111	6	-7	29	·	-4	·
COc1ccc(C2C=CCN(C(=O)Oc3ccc(C(F)(F)F)cc3)CC(=O)N2Cc2ccc(F)cc2)cc1 (stereo unspecified)	·	·	·	·	2	·	·
COc1ccc(NC(=S)NC(=O)C2CCCCC2)cc1	-51	2	4	-3	·	5	·
C[C@H]1CCC/C=C/C2C[C@H](O)CC2[C@H](O)/C=C/C(=O)O1 (stereo partly specified)	81*	9	·	-7	·	-4	90*
CC(C)C[C@H]1CNC(=S)N1CC1CCCN1C[C@H](Cc1ccc(O)cc1)N1C[C@H](Cc2ccccc2)N(CC2CCCCC2)C1=S (stereo partly specified)	67*	-14	-5	·	·	·	-3
CCOc1ccc(S(=O)(=O)N2CCN(C(=O)c3cc([N+](=O)[O-])ccc3N3CCOCC3)CC2)cc1	-8	-1	0	·	8	·	·
CC(=O)NNC(=O)c1[nH]c2ccc(Br)cc2c1-c1ccccc1	-14	5	10	-2	-2	3	·
